Screening data from PubChem.
Shown are actives, neighbours in structure and some others; about 0.67% of the full set was active somewhere.
Sa ugtP lethal = growth inhibition of ugtP-null S. aureus, primary screen, RN4220 ugtP deletion, OD600; 16 h; growth inhibition, % (test concentration not listed); hit rate 0.54% among 330,000; AID 1259309, 2017; in the data active means growth inhibition above about 68%;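 further: plate controls were untreated wells for no effect and antibiotic for full effect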
Vc quorum ag = inducers of Vibrio cholerae quorum light production without autoinducers, primary screen, BH1578 luxS cqsA deficient, single point; V. cholerae BH1578 lux reporter, luminescence, 6 h; activation, % at 18.7 µM; hit rate 0.16% among 350,000; in the data active means activation mostly above about 9.7%, no sharp cut-off
RN4220 kill = growth inhibition of S. aureus RN4220, primary screen, OD600 | hit rate 0.33% among 330,000 | 16 h | inhibition, % (test concentration not listed) | AID 1259311, 2017; in the data active means inhibition above about 85%;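 further: plate controls were untreated cells for no effect and reference antibiotic for full effect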
TcdB inh = TcdB glycohydrolase inhibitors, primary screen, biochemical, single point, plate reader | hit rate 0.24% among 350,000 | Toxin B (Clostridioides difficile), P18177 | inhibition, % at 9.99 µM | TcdB glycohydrolase enzymatic assay; in the data active means inhibition above about 10%
Target sequence (P18177 whole entry, looked up): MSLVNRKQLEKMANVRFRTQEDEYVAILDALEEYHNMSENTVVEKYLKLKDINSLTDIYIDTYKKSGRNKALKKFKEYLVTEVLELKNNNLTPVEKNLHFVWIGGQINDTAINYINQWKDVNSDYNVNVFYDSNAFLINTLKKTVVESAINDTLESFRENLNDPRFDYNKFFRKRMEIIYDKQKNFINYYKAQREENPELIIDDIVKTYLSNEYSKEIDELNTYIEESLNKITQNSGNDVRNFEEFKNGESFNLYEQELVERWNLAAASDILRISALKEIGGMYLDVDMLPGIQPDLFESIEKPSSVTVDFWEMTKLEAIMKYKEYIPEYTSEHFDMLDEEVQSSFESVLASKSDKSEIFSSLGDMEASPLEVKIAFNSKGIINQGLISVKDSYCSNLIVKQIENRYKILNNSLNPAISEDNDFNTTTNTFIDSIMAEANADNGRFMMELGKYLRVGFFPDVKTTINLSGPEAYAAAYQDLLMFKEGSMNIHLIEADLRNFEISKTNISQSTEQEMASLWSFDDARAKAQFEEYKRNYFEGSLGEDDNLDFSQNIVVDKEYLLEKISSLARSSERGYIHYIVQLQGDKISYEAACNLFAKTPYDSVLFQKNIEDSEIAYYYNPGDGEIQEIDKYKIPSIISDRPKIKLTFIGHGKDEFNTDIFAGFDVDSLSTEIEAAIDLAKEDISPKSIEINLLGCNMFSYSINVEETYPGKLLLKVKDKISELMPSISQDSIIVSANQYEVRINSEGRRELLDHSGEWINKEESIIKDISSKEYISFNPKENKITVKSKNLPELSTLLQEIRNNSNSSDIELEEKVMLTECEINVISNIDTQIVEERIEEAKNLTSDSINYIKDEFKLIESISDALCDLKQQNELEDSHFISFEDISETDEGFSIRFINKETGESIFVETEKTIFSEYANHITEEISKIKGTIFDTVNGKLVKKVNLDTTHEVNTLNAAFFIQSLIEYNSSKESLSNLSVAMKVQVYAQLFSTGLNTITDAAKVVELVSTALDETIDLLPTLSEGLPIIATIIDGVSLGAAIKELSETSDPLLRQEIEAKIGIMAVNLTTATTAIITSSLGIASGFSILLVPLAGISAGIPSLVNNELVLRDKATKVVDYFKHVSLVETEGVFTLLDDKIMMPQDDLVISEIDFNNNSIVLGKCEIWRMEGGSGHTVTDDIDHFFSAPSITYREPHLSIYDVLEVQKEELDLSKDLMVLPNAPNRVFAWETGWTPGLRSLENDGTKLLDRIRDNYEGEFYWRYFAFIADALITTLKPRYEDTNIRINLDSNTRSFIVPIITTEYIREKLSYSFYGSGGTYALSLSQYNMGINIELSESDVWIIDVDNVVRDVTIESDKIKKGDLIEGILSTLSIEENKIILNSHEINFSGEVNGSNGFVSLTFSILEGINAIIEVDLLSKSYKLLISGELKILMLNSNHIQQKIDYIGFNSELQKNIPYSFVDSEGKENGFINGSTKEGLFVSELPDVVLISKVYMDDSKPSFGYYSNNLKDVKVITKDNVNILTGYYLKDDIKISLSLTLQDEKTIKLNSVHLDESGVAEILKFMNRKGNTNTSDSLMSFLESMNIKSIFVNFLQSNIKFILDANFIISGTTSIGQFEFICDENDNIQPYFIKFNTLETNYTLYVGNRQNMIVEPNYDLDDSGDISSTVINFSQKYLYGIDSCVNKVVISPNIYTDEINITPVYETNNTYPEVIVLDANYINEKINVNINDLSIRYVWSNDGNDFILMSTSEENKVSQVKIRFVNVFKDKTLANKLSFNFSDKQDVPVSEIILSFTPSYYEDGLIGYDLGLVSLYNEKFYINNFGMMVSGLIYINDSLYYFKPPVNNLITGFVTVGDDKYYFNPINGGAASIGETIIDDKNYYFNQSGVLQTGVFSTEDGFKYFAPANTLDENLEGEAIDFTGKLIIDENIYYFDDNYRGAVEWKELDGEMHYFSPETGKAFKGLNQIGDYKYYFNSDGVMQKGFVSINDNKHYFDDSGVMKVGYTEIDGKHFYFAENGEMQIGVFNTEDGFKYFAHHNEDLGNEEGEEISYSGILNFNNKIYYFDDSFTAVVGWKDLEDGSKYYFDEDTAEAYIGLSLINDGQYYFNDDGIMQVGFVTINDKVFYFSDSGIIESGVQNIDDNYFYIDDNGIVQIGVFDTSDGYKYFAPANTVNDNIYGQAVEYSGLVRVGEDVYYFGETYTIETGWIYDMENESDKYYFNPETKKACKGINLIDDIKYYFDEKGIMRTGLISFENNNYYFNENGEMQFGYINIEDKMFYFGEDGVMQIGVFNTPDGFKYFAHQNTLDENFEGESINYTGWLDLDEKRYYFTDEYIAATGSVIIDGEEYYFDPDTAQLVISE
* = called active by the depositor; i = inactive; . = no result given.

SMILES	Sa ugtP lethal	Vc quorum ag	RN4220 kill	TcdB inh
COc1cccc(C(=O)Nc2nnc(-c3ccc(Cl)cc3)o2)c1	100*	0	99*	0
COCC(=O)N1CC[C@@H]2[C@H]1c1cc(-c3ccccc3)ccc1N(C)[C@H]2CO	.	.	.	11*
CCn1cc(C(=O)O)c(=O)c2cnc(N3CCN(C(=S)NC(=O)c4ccc(OC)cc4)CC3)nc21	86*	i	46	-8
CC(C)(C)c1ccc(Cn2ccc(-c3ccc4c(c3)OCO4)n2)cc1	93*	i	5	.
CCOC(=O)c1c(N)sc(C(O)(C(F)(F)F)C(F)(F)F)c1-c1ccc(Cl)cc1	100*	-1	100*	.
Cc1ccc(NS(=O)(=O)c2cccc3cccnc23)cc1Cl	1	-1	-4	2
CCC1=C(OC(=O)N(CC)CC)N2C(=O)OC(=NCCc3c[nH]c4ccccc34)[C@]2(C)C2C1=CCC1C(=O)N(CC)C(=O)C12 (stereo not given in full)	5	.	9	.
O=C(CNc1n[nH]c(=O)[nH]c1=O)NN=Cc1cccnc1	7	.	2	.
COc1cccc(C(=O)Nc2cc(C)on2)c1OC	-1	0	4	1
O=S(=O)(c1cccc(Br)c1)N1CCN(c2ncnc3scc(-c4ccccc4)c23)CC1	99*	0	98*	1
O=[N+]([O-])c1cnc(Sc2ccncn2)s1	100*	1	81	0
O=C(COC(=O)/C=C/c1ccc(OC(F)F)cc1)NC1CCCCCCC1	5	-17	3	2
CC(=O)Nc1cccc2c1C(=O)N(c1ccc(C)cc1)C2=O	-2	17*	4	.
CC(=NNC(=O)c1cc(C)[nH]n1)c1ccc(-c2ccccc2)cc1	3	.	4	.
CCCc1nnc(NC(=O)c2c(O)c3cccc4c3n(c2=O)CC4)s1	100*	.	101*	.
O=c1c2ccccc2oc2cc(-c3ccc4[nH]ccc4c3)ccc12	88*	5	88*	1
O=C(NCc1ccccc1)C1=CC(C2CC2)CC(OCc2ccc(CO)cc2)O1 (stereo not given)	1	.	4	.
O=C1NC(=S)NC1=Cc1ccc(O)cc1	0	0	1	16*
Cc1ccc(C2C3C(=O)N(C)C(=O)C3[C@]3(C)C(=O)N(Cc4ccccc4)CC(=O)N23)o1 (stereo not given in full)	-1	.	8	.
CC(=O)N1CC[C@@H]2[C@H](CO)Nc3ccc(-c4ccc(F)cc4)cc3[C@@H]21	.	.	.	0
CCCNC(=O)Nc1ccc2c(c1)C(=O)N(C)[C@@H]1CC[C@H](CC(=O)NC3CCC3)O[C@H]1CO2	.	.	.	19*
COc1ccc(NC(=O)C2CC(=O)N(c3ccccc3F)C2)cc1S(=O)(=O)N1CCCCC1 (stereo not given)	.	0	.	13*
CNc1cc(Cl)c2nonc2c1[N+](=O)[O-]	98*	0	94*	0
COc1cccc(C=NNc2ncc(C(F)(F)F)cc2Cl)c1O	99*	.	100*	.
Oc1ccccc1-[n+]1c(-c2ccccc2)cc(-c2ccccc2)cc1-c1ccccc1	.	7	.	1
SMILES	Sa ugtP lethal	Vc quorum ag	RN4220 kill	TcdB inh
C#CCOCCOCCOCCNc1nc(N2CCN(C(=O)C(CCC(=O)O)n3cc(C(N)CC(C)C)nn3)CC2)nc(N2CCN(C(=O)C(Cc3cc4ccccc4[nH]3)n3cc(C(N)CC(C)C)nn3)CC2)n1 (stereo not given)	-5	.	2	.
Nc1ncc(S(=O)(=O)c2ccc([N+](=O)[O-])cc2)s1	96*	i	98*	11*
CC(=O)c1c(C)[nH]c(C(=O)OCC(=O)Nc2cc(S(=O)(=O)N3CCCC3)ccc2Cl)c1C	-8	i	5	.
COc1ccc(C(=O)NCC2(c3ccc(OC)c(OC)c3)CCCC2)cc1OC	.	i	.	1
COc1ccc(C(=O)NC(=S)Nc2ccc(CN3CCOCC3)cc2)cc1Cl	86*	0	8	1
CCOc1ccc(C(O)=C2C(=O)C(=O)N(c3nc(C)c(C)s3)C2c2ccco2)cc1 (stereo not given)	-23	.	10	.
COc1ccc(/C=C/C(=O)c2c(O)n(CCC3=CCCCC3)c(=O)[nH]c2=O)cc1	92*	0	89*	1
Cc1c(-n2cc(C(=O)O)c(=O)c3cc(F)c(N4CCCC(O)C4)c(F)c32)c(=O)n(-c2ccccc2)n1C (stereo not given)	7	-1	2	1
COc1cc2nncc(SC)c2cc1OC	9	-1	6	11*
CC(CCN1CCc2nc(-c3ccccc3)c(-c3ccccc3)cc2C1)=NOCC(C)C(OCc1ccccc1)C(C)C (stereo not given)	4	.	2	.
O=C(NN=Cc1cccc(Oc2ccccc2)c1)c1ccccc1Br	99*	.	-3	.
O=c1ncn(-c2cccc([N+](=O)[O-])c2)c2ccccc12	8	11	4	-1
Oc1cc(O)cc(/C=C/c2ccc(O)c(O)c2)c1	.	i	.	10*
Cc1ccc(S(=O)(=O)Nc2ccc3c(c2)C(=O)N(C(C)CO)CC(C)C(CN(C)Cc2ccc(-c4ccccc4)cc2)O3)cc1 (stereo not given)	-16	.	1	.
Cc1cccc(-n2nnc(C(=O)NCc3ccccc3Cl)c2N)c1	2	1	7	11*
